Hits are enriched below; roughly 7.4% of the tested compounds scored in any of these assays.
NPC1 prom act: activates the NPC1 promoter; Huh7 NPC1 promoter luciferase reporter, 24 h; Potency, µM (highest dose often 9.22 µM), for inactives: top-dose activation, usual class: activators; hit rate 2.4% among 320,000; AID 485313; also: % of control where 0% means no effect; nearly all actives have a fitted effect of over 60% in size
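NPC1 promoter–luciferase Huh7 cells; 24 h compound; luminescence.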
FLuc modulator: firefly luciferase modulation, counter-screen for miR-21 project | P08659 | purified FLuc, Km substrates, luminescence inhibition | Potency, µM (titrated, usually from 57.5 µM), for inactives: at the top dose activity change, negative = inhibition, hits mostly inhibitors | hit rate 6.9% among 360,000;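 also: plate controls were vehicle for no effect and reference inhibitor for full effect; nearly all actives have a fitted effect of over 55% in size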
Target sequence (P08659 whole entry, looked up): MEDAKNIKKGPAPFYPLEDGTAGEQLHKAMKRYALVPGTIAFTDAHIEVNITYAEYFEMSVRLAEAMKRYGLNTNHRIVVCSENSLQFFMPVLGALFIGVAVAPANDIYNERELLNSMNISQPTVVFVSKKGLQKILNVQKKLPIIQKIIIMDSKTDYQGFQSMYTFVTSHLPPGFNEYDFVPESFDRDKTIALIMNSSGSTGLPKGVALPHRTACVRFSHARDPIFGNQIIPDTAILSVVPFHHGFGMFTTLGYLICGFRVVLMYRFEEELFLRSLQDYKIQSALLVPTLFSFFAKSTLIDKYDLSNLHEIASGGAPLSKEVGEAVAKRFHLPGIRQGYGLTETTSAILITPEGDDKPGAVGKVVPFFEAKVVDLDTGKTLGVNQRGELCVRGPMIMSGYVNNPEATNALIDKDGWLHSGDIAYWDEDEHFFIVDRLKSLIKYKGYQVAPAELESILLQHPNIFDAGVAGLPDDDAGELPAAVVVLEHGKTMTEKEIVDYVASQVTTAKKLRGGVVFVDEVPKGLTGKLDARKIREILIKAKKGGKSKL
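Purified P. pyralis luciferase (10nM final) with 10uM D-luciferin and 10uM ATP (Km levels) in 50mM Tris acetate pH 7.5, 10mM Mg acetate, 0.01% Tween-20, 0.05% BSA; qHTS 6-point titration, ~60 µM downward; luminescence read.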
SMN2 splice up: SMN2 splice variant enhancement; Potency, µM (highest dose often 46.1 µM), for inactives: top-dose activity change, positive = activation, most hits filed as activators; HEK293 SMN2-luciferase splicing reporter, luminescence, 30-36 h; hit rate 2.8% among 210,000; also: % of control where 0% means no effect; nearly all actives have a fitted effect of over 55% in size
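HEK293 cells carry an SMN2 minigene-luciferase reporter in which exon 7 inclusion puts luciferase in frame. Cells were seeded at 2000 cells/well, attached for 10-12 hours, then exposed to compounds for 30-36 hours at 37C before ONE-Glo luminescence.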
Luc counter: counter-screen: inhibitors of Kinase-Glo firefly luciferase; Kinase-Glo luciferase, ATP luminescence, 8 min; Potency, µM (top dose mostly 38.3 µM), inactives show at the top dose activity change, negative = inhibition, most hits filed as inhibitors; hit rate 0.28% among 200,000; AID 1379; also: % is scaled to controls: 0 for no effect and ±100 for the full control effect; nearly all actives have a fitted effect of over 60% in size
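Compounds were added to a substrate mix at pH 7.2 (50 mM imidazole, 10 uM ATP, within the enzyme's linear range), followed by Kinase-Glo detection reagent; luminescence was measured after 8 minutes at ambient temperature.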
Rab9 promoter act: activates the Rab9 promoter; Potency, µM (titrated, usually from 9.22 µM), for inactives: at the highest dose activation, negative = inhibition, hits mostly activators; Huh7 Rab9 promoter-luciferase reporter, luminescence, 24 h; hit rate 2.8% among 320,000; AID 485297; also: % of control where 0% means no effect; nearly all actives have a fitted effect of over 60% in size
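Quantitative HTS format; Huh7 Rab9-luciferase reporter cells (1500/well) receive compound 2 h post-plating, incubate 24 h at 37 °C, then get luciferase reagent for 10 min before luminescence reading.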
ELG1 genotoxic: inducers of genotoxicity in HEK293T ELG1-luciferase cells; HEK293T ELG1-luciferase reporter, luminescence, 16 h; hit rate 1.3% among 330,000; Potency, µM (series often up to 46 µM), for the others: top-dose activity change, positive = activation, hits mostly activators; also: % of control where 0% means no effect; nearly all actives have a fitted effect of over 60% in size
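Step 1: seed 2,000 HEK293T ELG1-luciferase cells per well. Step 2: add compound or DMSO, incubate 16 hr at 37 °C. Step 3: ONE-Glo, 30 min at room temperature, read luminescence.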
Active calls of the source: *; ? = inconclusive; . = not tested or not shown; [ ] = another dose, or the depositor's remark. Calls follow the shape of the dose curve; as a rule, active = well fitted curve in the direction sought with a large enough effect; inconclusive = small, poorly fitted or top-dose-only effect, or another doubt; inactive = no such curve, though single readings can be large; an effect the other way counts as inactive or inconclusive. Potency is read from the fitted curve at half-maximal effect.

SMILES	NPC1 prom act	FLuc modulator	SMN2 splice up	Luc counter	Rab9 promoter act	ELG1 genotoxic
O=C(CC1Nc2ccccc2NC1=O)NCCc1ccccc1 (stereo not drawn)	-1%	-2%	-8%	-4%	-2%	-3%
O=C(Nc1ccc(N2CCOCC2)cc1)c1ccc2nc(-c3ccco3)c(-c3ccco3)nc2c1	-1%	-4%	5%	4%	1%	6%
Cc1ccc(NC(=O)CN2C(=O)N/C(=C/c3cc(C)n(-c4cccc(C(=O)O)c4)c3C)C2=O)cc1	-5%	?	4%	-3%	0%	3%
CC(=O)N1N=C(c2ccc(C)cc2)OC1c1ccc(Br)cc1 (stereo not drawn)	-1%	-3%	.	-2%	9%	-3%
COc1ccc(NC(=S)NC(=O)CC(C)C)c(OC)c1	14%	13µM*	20%	-2%	14%	6%
Cc1ccc(-c2nc3nc4ccccc4nc3n2Cc2ccco2)cc1	4%	11µM*	8.9µM*	2%	12%	2.9µM*
COc1ccc(C(=O)NCC(=O)OCC(=O)c2ccc3c(c2)OCCO3)cc1	3%	-18%	-8%	2%	0%	3%
CC(C)c1cccc(C(C)C)c1NC(=O)CCN1C(=O)NC2(CCCC2)C1=O	-8%	.	.	.	1%	0%
Clc1ccc(OCCSc2ncccn2)cc1	2.5µM*	6.7µM*	25µM*	-3%	3.5µM*	8.2µM*
COc1cccc(CN(C)S(=O)(=O)c2ccccc2Br)c1	.	.	.	.	.	0%
O=C(c1ccco1)N1CCCN(Cc2nc(-c3cccs3)no2)CC1	2%	-4%	.	0%	-11%	-1%
N/C(=N\OC(=O)c1cccs1)c1cccc([N+](=O)[O-])c1	21%	3.4µM*	20%	-5%	26%	?
Cc1cc(NC(=O)c2cccc(C(=O)Nc3cc(C)on3)n2)no1	0%	-2%	14%	0%	-16%	-4%
CC1CN(C(=O)c2cccc(COc3ccc(Br)cc3)c2)CC(C)O1 (stereo not drawn)	1.6µM*	4.8µM*	4µM*	0%	3.5µM*	?
O=C(CC(Nc1cccc(Cl)c1Cl)C(=O)O)c1ccccc1 (stereo not drawn)	-4%	?	-5%	2%	8%	?
CC(=O)c1ccc(NC(=O)CSc2nc(N3CCOCC3)nc(N3CCOCC3)n2)cc1	28%	-17%	.	.	24%	18µM*
CCCCCCC#Cc1ccc2c(c1)COc1c3ccccc3nn1-2	0.79µM*	?	.	.	0.89µM*	17%
CCC(=O)Nc1cc2c3c(c1)CCC(=O)N3CCC2	-1%	1%	.	.	-2%	8%
COc1cc(OC)cc(C(=O)OCC(=O)c2cc(C)n(CC3CCCO3)c2C)c1 (stereo not drawn)	14%	6.7µM*	.	.	18%	8%
Cc1c2cnn(CC(=O)NC(C)C)c(=O)c2c(C)n1Cc1cccc(Cl)c1	.	-8%	11%	.	.	.
CC1(C)Cc2nc3sc(C(N)=O)c(N)c3cc2CO1	22%	?	.	.	?	17%
O=C(/C=C/c1cccc(F)c1)c1ccc(N2CCOCC2)cc1	?	1.1µM*	.	.	?	?
O=C(NCCS(=O)(=O)NCCc1ccccc1)c1ccc2c(c1)OCO2	4.5µM*	12µM*	.	.	3.2µM*	2.1µM*
COc1cc(/C=N/NC(=O)CSc2ccccn2)ccc1O	-5%	?	.	.	15%	3%
O=C(c1cc(S(=O)(=O)N2CCOCC2)ccc1F)N1CCc2ccccc21	.	.	.	.	.	-4%
SMILES	NPC1 prom act	FLuc modulator	SMN2 splice up	Luc counter	Rab9 promoter act	ELG1 genotoxic
Cc1ccc(/C=C/C(=O)N2CCc3ccccc3C2)cc1	24%	11µM*	1%	15%	24%	?
Oc1cccc(Nc2cc(-c3ccccc3)ncn2)c1	.	17µM*	.	.	.	.
Cc1ccc(SCc2cn3cc(Cl)ccc3n2)cc1	?	13µM*	.	.	?	21%
CCOc1ccc(-c2cc(CCCC(=O)Nc3cccc(OC)c3)no2)cc1	-19%	6.7µM*	12%	2%	-21%	5%
COc1cccc(-c2cc3nc4c(c(N5CCC6(CC5)OCCO6)n3n2)CCC4)c1	-8%	27µM*	-8%	2%	-1%	-8%
CSC1=N/C(=C\c2cccnc2)C(=O)N1c1ccccc1	1%	12µM*	11%	-1%	-3%	15%

From PubChem
